# Assay results published in PubChem BioAssay.
# Values without a mark were called inactive.
# Assay: ATP-based viability of Huh7 replicon cells – cell-based, CellTiter-Glo luminescence, basal, 48 h, cytotoxicity control for HCV replication inhibitor project, primary screen (AID 1143);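 also: Huh7 hepatoma cells carrying a hepatitis C replication reporter with no stimulus; test concentration not given here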
# Details: higher = more signal, called active from +8 up or from −8 down
row,SMILES,z-score
1,COCCCNC(=O)[C@@H]1c2ccccc2C(=O)N(C2Cc3ccccc3C2)[C@H]1c1ccc(CO)cc1,0.646
2,COc1ccc([Si](C)(C)[C@H]2[C@H](CCO)O[C@@]3(C(=O)N(Cc4ccccc4)c4ccc(N5CCOC5=O)cc43)[C@@H]2C)cc1,-4.87
3,C[C@@]12COC[C@]13C=C(Br)[C@H](C2)[C@@]1(CO1)C3=O,0.603
4,Nc1cc(Br)ccc1C(=O)O,0.389
5,COC(=O)[C@@]1(Cc2ccccc2)[C@H]2c3cc(C(=O)N(C)C)n(CCn4cc([N+](=O)[O-])nc4C)c3C[C@H]2CN1C(=O)c1ccccc1,-0.65
6,C=C(/C(=C/C[C@@H](OC(C)=O)c1ccc(CO)o1)c1cc(C(=O)OC)ccc1OC)C(C)C,-0.143
7,CC(C)C(=C=CC[C@H](O)c1cccc(OCCO)c1)CCO,-1.25
8,C=CCN1C(=O)[C@]2(O[C@H](CCO)[C@@H]([Si](C)(C)c3ccc(OC)cc3)[C@@H]2C)c2cc(NC(=O)c3ccc(OC)cc3)ccc21,-7.99
9,CC(=O)NCCCC[C@@H]1NC(=O)[C@@H]2C[C@H](C(=O)NCCCCCCN)[C@H](c3cccc(OCCO)c3)N2C1=O,-0.0107
10,CN(C)CCCCNC(=O)[C@H]1C[C@H]2C(=O)N[C@@H](CCCC[N+](C)(C)C)C(=O)N2[C@H]1c1ccc(O)cc1,-0.482
11,CC(C)N1CC=CC23O[C@@H]4/C=C\CCCOC(=O)C4[C@H]2C(=O)N(CCCCCCO)[C@@H]3C1=O (stereo not given in full),0.0722
12,O=C(CS)NCCCCCCNC(=O)[C@@H]1C[C@@H]2C(=O)NCC(=O)N2[C@@H]1c1ccc(O)cc1,-0.534
13,COc1ccc([Si](C)(C)[C@H]2[C@H](CCO)O[C@@]3(C(=O)N(Cc4ccccc4)c4ccc(N5C(=O)c6ccccc6Oc6ccccc65)cc43)[C@@H]2C)cc1,-6.59
14,NC(=O)[C@H]1[C@@H]2C(=O)O[C@@H](c3ccccc3)[C@@H](c3ccccc3)N2[C@@H](c2ccc(O)cc2)[C@]12C(=O)Nc1ccccc12,-0.0816
15,[N-]=[N+]=NCc1ccccc1[C@@H]1OC(c2ccc(OCCCO)cc2)=N[C@]1(Cc1ccccc1)C(=O)NCCN1CCOCC1,-2.31
16,O=C1C2C=CC(C(O)c3ccc4c(c3)OCO4)N(Nc3ccccc3)C2C(=O)N1c1ccccc1 (stereo not given),-0.924
17,O=C(CS)NCCCCCNC(=O)[C@@H]1C[C@@H]2C(=O)N[C@@H](Cc3ccccc3)C(=O)N2[C@@H]1c1cccc(OCCO)c1,-0.497
18,NCCCCCNC(=O)[C@@H]1C[C@@H]2C(=O)N3CCC[C@H]3C(=O)N2[C@@H]1c1ccc(O)cc1,-0.406

row,SMILES,z-score
1,COc1cc(NN2C(C(O)c3ccccc3)C=CC3C(=O)N(C)C(=O)C32)cc(OC)c1OC (stereo not given),-2.51
2,CC=CC(O)C1C=CC2C(=O)NC(=O)C2N1Nc1ccccn1 (stereo not given),1.11
3,COCCOC(=O)N1C(=O)[C@@]2(c3ccccc31)[C@H](c1ccccc1OCCO)N1[C@H](c3ccccc3)[C@H](c3ccccc3)OC(=O)[C@H]1[C@@H]2C(N)=O,-4.2
4,COc1cc(NN2C(C(O)c3ccc(I)cc3)C=CC3C(=O)N(c4ccccc4)C(=O)C32)cc(OC)c1OC (stereo not given),-3.44
5,[N-]=[N+]=NCc1ccccc1[C@@H]1OC(c2ccc(OCCCO)cc2)=N[C@]1(Cc1ccccc1N=[N+]=[N-])C(=O)NCCN1CCOCC1,-3.14
6,C=C(/C(=C/C[C@H](OC(=O)c1ccncc1)c1ccccc1OCCO)c1cnc2ccccc2c1)C(C)C,-0.0956
7,C=CCNC(=O)[C@@H]1[C@H]2C(=O)O[C@H](c3ccccc3)[C@H](c3ccccc3)N2[C@H](c2ccc(OCCO)cc2)[C@@]12C(=O)N(C(=O)OCCOC)c1ccc(C#CCCO)cc12,-3.32
8,C=C[C@H](C)[C@H](OC(=O)Nc1ccc(OC)cc1)c1ccc(OCCO)cc1,-2.77
9,COc1ccc(C#Cc2ccc3c(c2)[C@]2(C(=O)N3)[C@H](C(=O)N3CCCCCCC3)[C@H]3C(=O)O[C@H](c4ccccc4)[C@H](c4ccccc4)N3[C@@H]2c2ccc(O)cc2)cc1,-0.71
10,NCCCCCNC(=O)[C@H]1C[C@H]2C(=O)N[C@@H](Cc3ccccc3)C(=O)N2[C@H]1c1ccc(O)cc1,0.169
11,CC(C)c1ccc(NN2C(C(O)Cc3ccccc3)C=CC3C(=O)N(c4ccccc4)C(=O)C32)cc1 (stereo not given),-0.695
12,Cc1ccc(S[C@]2(C(=O)NCc3ccccc3)CC(=O)N(Cc3cc(C(F)(F)F)cc(C(F)(F)F)c3)[C@@H]2c2ccc(CO)cc2I)cc1,-1.24
13,COCCCNC(=O)[C@@]1(c2ccc([N+](=O)[O-])cc2)CC(=O)N(C(C)C)[C@@H]1c1ccc(CO)cc1,0.433
14,CN1C(=O)C2C=CC(C(O)c3ccc(I)cc3)N(Nc3ccccc3)C2C1=O (stereo not given),0.134
15,CCOC(=O)C1=C[C@@H](c2ccccc2)N(S(=O)(=O)c2ccc(C)cc2)[C@H]1c1ccccc1,-1.91
16,CC1CC/C=C\[C@H]2OC34C=CCN(C(C)(C)C)C(=O)[C@H]3N(C(CO)C(C)C)C(=O)[C@@H]4C2C(=O)O1 (stereo not given in full),0.0336
17,COC(=O)[C@@]1(Cc2ccc(F)cc2)[C@H]2c3cc(C(=O)N4CCCC4)n(CC4CC4)c3C[C@H]2CN1C(=O)c1ccccc1,-2.61
